Assay results published in PubChem BioAssay AID1159506 (National Center for Advancing Translational Sciences (NCATS), 2015).
In all, about 59,000 sequences were measured (the read-out: median about -0.00055, lowest 2% from about -2 on). Shown is part of a subset that was picked to be rich in the lowest values.

Test: Identification of proteins required for the processing of the EWS-FLI1 nascent transcript;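 note: robust z of luciferase light less the median z of siRNAs with the same seed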
Details: TC32 Ewing sarcoma NR0B1-luc vs CMV-luc (EWS-FLI1 target promoter against control promoter), 48 h; screened at 20 nM (by protocol)
Experimental: Ewing sarcoma (ES) cells depend on the EWS-FLI1 fusion transcription factor for cell survival. Using an assay of EWS-FLI1 activity and genome-wide siRNA screening we have identified proteins required for the processing of the EWS-FLI1 nascent transcript. Parallel genome-wide siRNA-mediated RNAi screens were conducted in Ewing sarcoma TC32 cell lines expressing a luciferase (luc) reporter protein driven by either the promoter of the EWS-FLI1 target gene NR0B1 (TC32-NR0B1-luc) or the CMV promoter (TC32-CMV-luc). Luciferase activity was assessed 48 hours post siRNA-transfection.
Twenty microl of serum-free media containing Lipofectamine RNAiMax (0.05 microl) was added to wells containing siRNA (0.8 pmol). Lipid and siRNA were allowed to complex for 45 min at ambient temperature before addition of 600 cells in RPMI-1640, 20% FBS to yield final transfection mixtures containing 20 nM siRNA in RPMI-1640, 10% FBS. Luciferase expression was measured using OneGlo (Promega, Madison, WI). The genome-wide screening campaign was conducted using Ambion's human genome library version 4.1 (Ambion, Austin TX). This library targets approximately 21000 human genes, three siRNAs per gene. Each siRNA is arrayed in an individual well of a 384-well plate. Parallel transfections were conducted in TC32-NR0B1-luc and TC32-CMV-luc cell lines and luciferase expression (OneGlo, Promega) was assayed 48 h later on a PerkinElmer Envision 2104 Multilabel plate reader (PerkinElmer, Waltham, MA). Qiagen's AllStars Negative control was incorporated on all screening plates for normalization (16 wells per plate). Qiagen, Germantown, MDsiGL4 was incorporated as a positive transfection control (16 wells per plate) on all plates. […] The raw luciferase data for the NR0B1- and CMV-luc screens were normalized and z-score-MAD transformed using standard methods (Chung et al., 2008). The miRNA-like seed sequence of every siRNA was determined and the median z-score for all siRNA sequences with the same seed sequence was calculated. This z-score was subtracted from the z-score associated with each siRNA with that seed sequence to generate a seed-adjusted z-score value (Z) that was used when the results for the three siRNAs corresponding to each gene were compared (Marine et al., 2012)

Point of comparison: UCCAUUAUCCCAAUAGACC against PGM2, seed-corrected z-score -0.182. Against it:
- UUGACUACCAGGAAAGGCU against KRT86 — higher, -0.062
- UAUUUAUUGCGAGAAUCAG against CLCN4 — lower, -3.96
- UCCAGAAGCUGGAUGGUCC against GALE — lower, -0.197
- UGACGUACAGGUUAGCAUC against ELAVL3 — higher, 0.583
- AACGGUAUUGAUGACAGCC against TMLHE — lower, -0.307
- UACGAUGUCACCUAUAUUG against CSMD2 — higher, -0.00124
- UAUCUUGAGAGGUGCCUCC against THRAP3 — higher, 1
- UCGUACUUUAAAGAUGUCC against CR1 — lower, -0.43
- UUGUUUGCAGGAAGGGAGG against LOC643770 — lower, -0.34
- UUUCUGUUCUUACAGGUGG against SRSF5 — lower, -1.33
- AUAGUAAAACCAAUUACCC against OR2J2 — lower, -2.15
- AUGGUGAAGACGUAGUUGC against CACNA1H — lower, -1.21
- UUUAGGAACCUUGACUAGC against GTF2F2 — higher, 0.153
- AACGUGUAGAUCUUCAUGA against UBXN6 — lower, -1.15
- UGAAGUUCAGGUUCGUAAC against TBPL1 — lower, -2.64
- UUGACAUUUACUUCAGUUU against TRABD — higher, 0.607
- AGUGGAUACAUAGCUGUCU against ZBTB45 — lower, -0.6
- UCCUUAAUUUGAUAUUUGC against MAGEA8 — higher, -0.105
- AUACUUGCAGGUGUCAUUG against CD300A — lower, -0.484
- AUCGCUUUGAGGUUAGAGG against SYT3 — lower, -0.878
- UAUCAUAUGAUGCAUAAGC against ANGPTL5 — higher, 0.711
- UGAUGAUACACUGCAAGUC against IGSF3 — lower, -2.96
- UAAUCUAUUGAUAUGCUGG against SLC25A32 — higher, 0.699
- AAGUGGAACACUCAAGUCC against ZNF471 — lower, -1.03
- AUAAAUGAUACGGGUGCUC against TPI1 — lower, -0.201
- UAGGAGCAGAGGAAUCUUC against SLC35F4 — higher, 0.0717
- UUCUGAUGUAUGUUGAGCC against ZNF350 — lower, -4.18
- UUCUCGUUGAUCUUUUUGG against CPXCR1 — higher, -0.131
- UCCUGUUCCUUGAUAUUGU against GZMH — lower, -0.564
- UUAUCUGUGAGAGCAAUUA against LOC728752 — lower, -1.23
- UCUGGAUCUAUUAAGCUGC against LRRFIP2 — lower, -2.34
- AAAUCAGUGGGAAAGAUCC against DENND3 — higher, 1.04
- UUCUCCAUCAUGCGAAUGG against FEN1 — higher, 0.188
- UGGUAGUACACCUUGCAGC against C1orf111 — lower, -2.08
- UGUAAUACCUGAAUCGGUG against PRKRA — lower, -0.234
- AAAUAGACAAAUAGGAUCC against PSMD12 — lower, -2.98
- UAUCUGAGAGUGAUCCUUC against LRRC47 — higher, 1.55
- UCAAUUCAGACUGUAAUGC against PTPDC1 — higher, -0.0227
- AUUCUCACCAUAAAGAGCA against LOC729722 — lower, -2.33
- UUAUGCUUAGGUAACUUGC against AADACL3 — lower, -3.87
- UAUAUAUCGUGCUUGAUAC against RIPK2 — higher, 0.0696
- UAUGCGACAAAGAAUGACU against OR4N3P — higher, 0.242
- UUUUCGAUUAAACCUUUUC against C17orf58 — higher, -0.0867
- UAAUCAAUCAUAGAGAUAG against GSTO1 — higher, 0.0812
- UUUAUUACAAUCCAAAAGU against HCST — higher, 0.824
- UUCUCGAUCAAGAGCAUCC against SPEF2 — lower, -12.2
- UUUGUGGUUAUUCUUUUAU against CDC42EP2 — higher, -0.0752
- UACAGCAUAAUCUCAUUUG against BPY2 — higher, 0.91
- UAAGCAGUAGAGUUAGUUC against LINC01249 — higher, 0.231
- UCUGUUCCAAGGCACUAUC against NFE4 — higher, 0.0636
- UUAUACACGAGGAAGAUGU against TMEM169 — lower, -0.406
- UGAGUAAACAGCCUCAGUC against CMIP — lower, -0.223
- UCUCGAUGAAGUCAAACAG against COPG1 — lower, -2.97
- AAUUUGCUAAAUCGUAUUC against CLLU1 — lower, -0.521
- UAGGGUUGGACUUUUUGUC against CYB5R3 — higher, 0.597
- UCCAGUACCUUUUCCUUGG against LOC199882 — higher, 0.35
- AAUACUUGAAGGAAUAGGC against SUPT6H — lower, -5.83
- UACCAUAUUAUACACUUGC against STARD6 — higher, -0.0986
- AUGGAUCCAAUUUGAGUUU against NR2F2-AS1 — higher, 1.74
- AUCUCAUAAAAGAUCAUCC against NUTM1 — higher, -0.0209
- UAUUGUUAAGGACUUUAAC against DNAJB6 — higher, 0.648
- UUCGGUACACUCAUACGGC against ZNF300 — higher, 0.363
- UUAGCUGCUCGGUAACUGG against EPB41 — lower, -2.39
- UAAUGACAUAUCGACAUUU against MIDN — lower, -0.523
- UUAGAGAAUAUGCCCAUGA against FGD3 — lower, -1.11
- UUUGGGUAGAGGCCGAAUG against DNAJC13 — lower, -2.18
- UAUGUUAUCAGUCCAUCUG against MND1 — higher, 0.573
- UCUACAUCAAUAACAGAGG against C5orf28 — higher, 0.545
- UUAUUGGUUGUGACUUUCC against TSLP — higher, 0.686
- UCCCUUUUAAGCAACCUAC against APOC3 — lower, -0.83
- UCAAUAUCCAGACCUGGUG against SF3A1 — lower, -2.88
- UCCCGUAAAACAGAGACAC against OR2C3 — lower, -0.66
- AUCGUGCUCGCUUGGAUCC against LOC729083 — lower, -0.203
- UCGGUUGCGAAUCAGAAUC against NOTCH2 — lower, -2.01
- UUAGAUACUCUGCAGGAUG against EPHA5 — higher, 0.46
- UUUAAUGUCCCAGUCCUCG against TMEM160 — higher, 0.858
- UCUUACAUAGGUAAUUGCC against AGTR1 — lower, -0.402
- UUCCUUAACCCAUCUACAG against C2orf49 — higher, 0.273
- UGAAUGACAUCCACUACCU against OR6K2 — higher, 1.02
- UCAAAGUCGAUUUCAAUCU against BRD4 — lower, -2.4
- UAGAUGUCUGGAGCCCAUC against LYPD6 — lower, -0.74
- AAAGGAGUCAGAUUCAUGC against GPATCH2L — higher, 0.347
- UCUCCAACCAAUUGCCUCC against LOC200726 — higher, -0.147
